# This is part of a sample that, as a whole, favours compounds with a hit. Of some 83,000 tested, about 20% had one in any assay.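 Single-dose data. Exposure time 48 hours. Values below 10 considered active.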 Values without a mark were called inactive. Activity calls are given as the source filed them.
# Tested on: MDA-MB-468 breast
# Assay: NCI-60 one-dose screen, 48 h (100 = growth as untreated, 0 = no growth, -100 = all killed)
# Conditions: 10 µM unless noted
row,SMILES,growth
1,Clc1ccc2c(c1)N(c1ncnc3ccc(-c4cnc5[nH]ccc5c4)cc13)CC2,-4.95% (active)
2,COc1cc(C(=O)c2c(-c3ccccc3)oc3c(OC)cccc23)cc(OC)c1OC,18.4%
3,COc1ccc(-c2cc(-c3ccccc3)nc(SCCCCCCC(=O)NO)n2)cc1,64.1%
4,COc1ccc(C(=O)C(C#N)c2cc(OC)c(OC)c(OC)c2)cc1 (stereo not given),102%
5,Nc1ccc(-n2c(=O)oc3ccc(Cl)cc3c2=O)c(Cl)c1,-6.87% (active)
6,N#Cc1nnn(-c2ccc(S(N)(=O)=O)cc2)c1NC(=O)CCl,98.7%
7,C=C[C@H]1CCC/C=C/[C@@H]2C[C@H](O)C[C@H]2[C@H](O)/C=C/C(=O)O1,-42.7% (active)
8,C[C@@H]1C[C@@H]([C@@H](CC2CC(=O)NC(=O)C2)OC(=O)CC(=O)c2ccccc2)C(=O)[C@@H](C)C1,10.9%
9,CCN(CC)CCNC(=O)c1ccc(-c2nc3ccc4[nH]ncc4c3c3c2CCCC3)cc1,17.4%
10,Cc1cccnc1NC1OC(=O)c2ccccc21 (stereo not given),103%
11,Cc1ccccc1COc1ccc(-c2onc(C)c2-c2ccc(Cl)cc2)cc1,36.1%
12,Cc1ccc(-n2c(=S)[nH]c3sc4c(c3c2=O)CCC(=O)C4)cc1,51.1%
13,C=CCN(/C=C/CN(CC=C)CC=C)CC=C,99.3%
14,C=C(C)[C@@H]1CC[C@]2(C(=O)OC)CC[C@]3(C)[C@H](CC[C@@H]4[C@@]5(C)C/C(=C/c6ccc(OC)cc6)C(=O)C(C)(C)[C@@H]5CC[C@]43C)[C@@H]12,76%
15,COc1cc(NCCCCN=C(N)N)c2ncccc2c1,-29.6% (active)
16,CN(C)c1ccc(/C=c2\s/c(=C\C(=O)C(C)(C)C)[nH]c2=O)cc1,109%
17,CCN1C(=O)N(CC)C2Nn3c(s/c(=C\c4ccc(Cl)cc4Cl)c3=O)=NC21 (stereo not given),32.1%
18,Cc1ccc(-c2cc3nc(C(Cl)Cl)nc(C)n3n2)cc1,110%
19,CN1CCN(Cc2ccc(NC(=O)c3cncc(C#Cc4cncc5[nH]ncc45)c3)cc2C(F)(F)F)CC1,16.6%
20,COc1cc(NC(=O)c2cc(OC)c3ccn(C)c3c2)cc2c1C[C@]1(C)CC[C@@H](O)C(C)(C)[C@H]1O2,69.6%

row,SMILES,growth
1,O=C1N=NC2=C1c1c3ccccc3c(O)n1CC2,96.6%
2,COc1cc(-c2ccc(-c3ccc(C(=N)N)cc3)s2)cc(OC)c1OC,-22.8% (active)
3,CN1CCN(c2ccc(NC3=C(Cl)C(=O)c4ncccc4C3=O)cc2C(F)(F)F)CC1,-79.2% (active)
4,C=C1C(=O)O[C@H]2[C@H]1CC/C(COC(=O)CCCCCC(=O)OC/C1=C/CC[C@@]3(C)O[C@H]3[C@H]3OC(=O)C(=C)[C@@H]3CC1)=C\CC[C@@]1(C)O[C@@H]21,-33.4% (active)
5,COC(CCCl)c1ccc(Cl)cc1 (stereo not given),102%
6,COc1ccccc1C(=O)CSc1nc(Nc2ccc(S(N)(=O)=O)cc2)c2ccccc2n1,99.7%
7,O=C1/C(=C/c2ccccc2Cl)CCc2ccccc21,101%
8,CCCCCCC(C(=O)OCC)(C(=O)OCC)C1CCCCCC1,112%
9,C=CCN1C(=O)c2cccc3c(N4CCOCC4)ccc(c23)C1=O,-40% (active)
10,N#Cc1c(-c2ccccc2)nc(SCc2nnc(-c3ccc(Cl)cc3)o2)[nH]c1=O,103%
11,CONC1=Nc2cc(NC(N)=NCc3ccccc3)c(N(C)C3CCCCC3)cc2OC1,-23.4% (active)
12,C#CCOc1ccc(C2=NN(CC3CC3)C3N=C(Cl)c4ncn(CC5CC5)c4N23)cc1OCC#C (stereo not given),66.2%
13,O=C(/C=C(O)/C=C/c1cccc2[nH]ccc12)/C=C/c1cccc2[nH]ccc12,67.8%
14,Cc1c[n+](Cc2ccc3ccccc3c2)cn1Cc1ccc2ccccc2c1,-22.6% (active)
15,O=C1C=C(O)c2ccccc2C1=O.[Ag],99%
16,COc1cccc(Cc2nn3cc(-c4ccccc4)nc3s2)c1,92.1%
17,CCc1ccc2c(c1)N(CCO)C1=C(C(=O)OC1)C2c1cc(OC)c(OC)c(OC)c1 (stereo not given),2.83% (active)
18,CC(=O)c1cnc2ccc(-c3cc(Cl)c(O)c(Cl)c3)nc2c1NC1CCC(CN(C)C)CC1 (stereo not given),-62% [2.5 µM] (active)
19,CCCCCCCCCCCCCCCC(=O)OC[C@@]1(O)C[C@@]23CC[C@@H]4C(C)(C)CCC[C@@]4(C)[C@@H]2CC[C@H]1C3,103%
20,COC(=O)[C@@H](Cc1c[nH]c2ccccc12)NC(=O)CCCCOc1cc(O)c2c(=O)cc(-c3ccccc3)oc2c1,71.3%
